The entries come from a sample that favours hits as a whole.
Pf Dd2 growth = Plasmodium falciparum Dd2 growth inhibition; P. falciparum Dd2 growth, SYBR Green, 72 h; Potency, µM (doses to about 28.9 µM), for inactives: top-dose activity, negative = inhibition, hits mostly inhibitors; 120,000 tested, 4.3% active; active means well fitted inhibition curve with a large enough effect;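 further: plate controls were DMSO vehicle for no effect and reference drug for full effect; nearly all actives have a fitted effect of over 65% in size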
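Readout: SYBR Green fluorescence, 485 nm excitation, 535 nm emission, after ~16 h lysis at 37C. Before that, Dd2-infected red cells (2.5% hematocrit) grew 72 h with compound, 29 uM top final concentration.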
Active calls of the source: *; [ ] = dose if it differs, or a comment. Potency means the concentration at half of the fitted maximal effect.

`CC(C)N1C(=O)C2(CCCC2)C1C(=O)NCCCN1CCCC1` (stereo unspecified) gave Pf Dd2 growth -5.7%.
COCCNC(=O)c1ccc(OC2CCN(Cc3ccc(C)s3)CC2)c(Cl)c1 was read as Pf Dd2 growth 6.31µM*.
For c1ccc(-c2cccc(-n3ccnc3-c3cc4n(n3)CCCNC4)c2)nc1 the results were Pf Dd2 growth -26.7%.
For Cc1noc(-c2cn(C3CCN(C(=O)c4cc5ccccc5[nH]4)CC3)nn2)n1 the results were Pf Dd2 growth inactive.
Screening CC(C)CCNC(=O)Cn1nc(N2CCN(c3ccccc3)CC2)ccc1=O returned Pf Dd2 growth 3.5%.
`C#CCN(C)C[C@@H]1C=C(C)[C@H](Cc2nnc(-c3ccc(C)cc3)o2)C[C@H]1C(C)C` gave Pf Dd2 growth -10.7%[44.1 µM].
COc1ccc2nc(N(Cc3cccnc3)C(=O)COc3ccccc3)sc2c1 was read as Pf Dd2 growth 16.2%.
Screening O[C@H]1[C@H](n2cc(-c3cccc(F)c3)nn2)c2ccccc2C12CCNCC2 returned Pf Dd2 growth -10.4%.
`COc1cccc(C(=O)N2CCCC(n3cc(-c4nc(C5CC5)no4)nn3)C2)c1` (stereo unspecified) gave Pf Dd2 growth -17.0%.
For C=CCOC(=O)C1=C(C)N(Cc2cccc(Cl)c2)C(=O)CC1c1ccccc1Cl (stereo unspecified) the results were Pf Dd2 growth -23.7%.
Cn1cc(C(=O)NCCc2ccccc2)c(=O)c2cc(S(=O)(=O)N3CCCCCC3)ccc21 was read as Pf Dd2 growth 12.6µM*.
For Cc1cc(F)ccc1Nc1ncncc1-c1nc(-c2ccccc2)no1 the results were Pf Dd2 growth inactive.
For COc1ccc(NC(=O)C2CCN(c3cc(C(F)(F)F)ncn3)CC2)cc1 the results were Pf Dd2 growth inactive.
COc1ccc(C(=O)N2CCC(N3C(=O)CCC3C(=O)NC(C)C)CC2)cc1OC (stereo unspecified) was read as Pf Dd2 growth 14.8%.
`O=C1NCCCCCCN(Cc2ccncc2)[C@@H]2CN(C(=O)Nc3ccccc3)CC[C@@H]12` gave Pf Dd2 growth inactive.
Screening Cc1cnc(CC2CCN(S(=O)(=O)c3ccccc3)CC2)n1Cc1ccccc1 returned Pf Dd2 growth 0.562µM*.
For Cc1cc(C(=O)N(C)C2CCc3nnc(C)n3CC2)c(C)n1Cc1ccco1 (stereo unspecified) the results were Pf Dd2 growth 13.9%.
Screening COc1ccc2[nH]c3c(c2c1)CCNC31CCN(C(=O)C2CCN2C2CCCCC2)CC1 (stereo unspecified) returned Pf Dd2 growth 12.6µM*.
`O[C@@H]1C[C@@H](c2nnc3n2CCN(Cc2ccc4c(c2)CCO4)C3)N(Cc2ccccc2)C1` gave Pf Dd2 growth inactive.
O=C(Cc1c[nH]c2ncc(-c3ccccc3)cc12)NCCc1ccccc1 was read as Pf Dd2 growth inactive.
`Cc1ccc(Cl)cc1N1CCN(C(=O)c2cnn(C)c2C2CCN(C(=O)OC(C)(C)C)CC2)CC1` gave Pf Dd2 growth 3.98µM*.
Screening O=C(NC1CCN(c2cnn(Cc3ccccc3)c(=O)c2)CC1)c1ccsc1 returned Pf Dd2 growth 10µM*.
For O=C([C@@H]1COCC(=O)N1Cc1ccccc1)N1CCN(Cc2ccc3c(c2)OCO3)CC1 the results were Pf Dd2 growth 31.3%.
`O=C(c1ccc(F)cc1)N1CCC2(COc3ccncc3[S+](=O)([O-])N2)C1` (stereo unspecified) gave Pf Dd2 growth 16.7%.
For Cc1ccc(NC(=O)Nc2cc3c(cc2N2CCCCC2)n(C)c(=O)n3C)cc1Cl the results were Pf Dd2 growth inactive.
Screening CCCN1CCC2(Cc3ccccc3CN(C(=O)C(C)C)C2)C1 (stereo unspecified) returned Pf Dd2 growth 8.91µM*.
`CN1CC2(CCCN(C(=O)c3conc3-c3ccccc3)CC2)OC1=O` (stereo unspecified) gave Pf Dd2 growth -0.8%.
Screening COc1ncccc1CNC[C@H]1O[C@@H]2C[C@@H](CC(=O)NC(C)C)O[C@@H]2[C@@H]1O returned Pf Dd2 growth 4.9%[44.1 µM].
Cc1c(CN2C[C@@H](CN(C)CCO)[C@@H](CO)C2)[nH]c2c(Cl)cccc12 was read as Pf Dd2 growth 12.6µM*.
O=C(COc1ccccc1Cl)c1ccc2c(c1)N(CC(=O)N1CCCC1)C(=O)CO2 was read as Pf Dd2 growth inactive.
Screening COc1cccc(NC(=O)O[C@@H]2CC[C@]3(C)C(CC[C@@H](O)[C@H]3CC(=O)NCc3ccccc3OC)[C@]2(C)CO)c1 (stereo partly specified) returned Pf Dd2 growth inactive.
OCC1CN2CCCCC2CN1 (stereo unspecified) was read as Pf Dd2 growth 1.1%[76.6 µM].
CCOc1ccc(NC(=O)CC2Nc3cccc4cccc(c34)NC2=O)cc1 (stereo unspecified) was read as Pf Dd2 growth 7.7%.
CC(=O)N1CC2(CCCCN2Cc2ccc(Cl)cc2)Cc2ccccc21 (stereo unspecified) was read as Pf Dd2 growth 4.0%.

Screening data as filed in PubChem BioAssay.
